# A selection: hits, their analogues and other compounds. The true share with any hit is near 1.4%.
# FBPA Giardia inh = qHTS Assay for Inhibitors of Fructose-1,6-bisphosphate Aldolase from Giardia Lamblia; purified Giardia FBPA; A8B2U2; 290,000 compounds, 0.71% hits; Potency, µM (titrated, usually from 59.6 µM), actives largely listed as inhibitors; further: nearly all actives have a fitted effect of over 55% in size
# Target sequence (A8B2U2 whole entry, looked up): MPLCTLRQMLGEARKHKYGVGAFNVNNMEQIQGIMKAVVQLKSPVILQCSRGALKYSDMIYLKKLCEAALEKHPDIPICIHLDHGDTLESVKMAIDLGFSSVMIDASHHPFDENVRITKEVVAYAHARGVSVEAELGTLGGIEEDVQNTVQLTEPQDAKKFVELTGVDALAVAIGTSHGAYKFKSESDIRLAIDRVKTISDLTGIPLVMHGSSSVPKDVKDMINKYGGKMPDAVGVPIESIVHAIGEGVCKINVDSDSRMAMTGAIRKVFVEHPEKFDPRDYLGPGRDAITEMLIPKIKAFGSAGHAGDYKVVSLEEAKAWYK
#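 40 nM FBPA preincubated 10 min at RT with compound (up to 57.5 uM final), then substrate plus GAPDH/TPI/NAD/arsenate coupling and diaphorase/resazurin added. Fluorescence read after 20 min at RT, 525/598 nm.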
# RE007 growth inh = qHTS Assay for Inhibitors of the HIV-1 protein Vpr | Potency, µM (series often up to 92.2 µM), actives largely listed as inhibitors | S. pombe RE007 Vpr strain, BacTiter-Glo ATP luminescence, 24 h | 360,000 compounds, 0.21% hits | AID 651644, 2012; active means well fitted falling curve with a large enough effect; inconclusive means small, poorly fitted or top-dose-only effect; inactive means no such curve, though single readings can be large or run the other way; further: nearly all actives have a fitted effect of over 50% in size
#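 Fission yeast RE007 carrying one integrated HIV-1 vpr copy, seeded at OD 0.01 in PMG+AL medium with 23 nL pinned compound. Grown 24 h at 30 degrees; viability read by BacTiter-Glo luminescence after 5 min.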
# TbPYK inhibitor = qHTS of Trypanosoma Brucei Inhibitors; pyruvate kinase (Trypanosoma brucei), Q57TT1; TbPYK enzyme, Kinase-Glo Plus ATP luminescence, 45 min; Potency, µM (series often up to 76.8 µM), hits mostly inhibitors; 410,000 compounds, 0.12% hits; AID 624173, 2012; further: nearly all actives have a fitted effect of over 50% in size
#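 ADP (130 uM final) triggers the TbPYK reaction after compound addition; incubation is 45 min at room temperature. Kinase-Glo Plus is then added and luminescence imaged. Normalized data are fitted to concentration-effect curves.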
# AmpC detergent = qHTS Inhibitors of AmpC Beta-Lactamase (assay with detergent) | P00811 | AmpC hydrolysis of nitrocefin, absorbance 480 nm, 0.01% Triton | Potency, µM (highest dose often 114 µM), most hits filed as inhibitors | 370,000 compounds, 0.041% hits | AID 485294, 2010; further: nearly all actives have a fitted effect of over 25% in size
# Target sequence (P00811 whole entry, looked up): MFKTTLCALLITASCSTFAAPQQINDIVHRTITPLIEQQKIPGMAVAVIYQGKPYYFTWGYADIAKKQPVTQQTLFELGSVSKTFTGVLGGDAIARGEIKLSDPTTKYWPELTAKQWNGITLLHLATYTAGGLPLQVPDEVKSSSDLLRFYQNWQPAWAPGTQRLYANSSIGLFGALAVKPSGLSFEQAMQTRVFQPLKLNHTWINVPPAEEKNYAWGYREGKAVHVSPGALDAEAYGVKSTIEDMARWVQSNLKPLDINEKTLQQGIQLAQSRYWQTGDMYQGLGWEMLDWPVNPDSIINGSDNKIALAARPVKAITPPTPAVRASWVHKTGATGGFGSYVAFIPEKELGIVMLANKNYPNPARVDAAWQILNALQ
#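 20 mM phosphate pH 7.0 + 0.01% (detergent screen) or 0.0001% Triton X-100; 5.3 nM AmpC reagent; cpd preinc 15 min RT; nitrocefin (800 uM stock) to start; A480 q20 s × 4 min; Activity was normalised to no-enzyme and no-compound control wells.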
# AmpC inh no detg = qHTS Inhibitors of AmpC Beta-Lactamase (assay without detergent) | Potency, µM (doses to about 57.1 µM), actives largely listed as inhibitors | AID 485341, 2010 | 330,000 compounds, 0.52% hits | AmpC nitrocefin hydrolysis, absorbance 480 nm, 0.0001% Triton | P00811; further: nearly all actives have a fitted effect of over 20% in size
#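 20 mM phosphate pH 7.0 + 0.01% (detergent screen) or 0.0001% Triton X-100; 5.3 nM AmpC reagent; cpd preinc 15 min RT; nitrocefin (800 uM stock) to start; A480 q20 s × 4 min; Activity was normalised to no-enzyme and no-compound control wells.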
# LmPK inhibitor = qHTS Assay for Inhibitors of Leishmania Mexicana Pyruvate Kinase (LmPK) | Q27686 | purified LmPK, Kinase-Glo ATP luminescence, 1 h | Potency, µM (series often up to 57.5 µM), hits mostly inhibitors | 290,000 compounds, 0.37% hits
#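 ATP generated from ADP (0.1 mM) and PEP (0.5 mM) by 0.1 nM LmPK over 1 h at room temperature (pH 7.2 imidazole buffer) was detected by coupled luciferase luminescence. Values were normalized to uninhibited and no-enzyme wells.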
# A number is an active result; i = inactive; ? = inconclusive; nt = no result given; [ ] = dose if it differs, or a comment. Unless noted, the call rests on the fitted dose curve; in most records, active means well fitted curve in the direction sought with a large enough effect; inconclusive means small, poorly fitted or top-dose-only effect, or another doubt; inactive means no such curve, though single readings can be large; an effect the other way counts as inactive or inconclusive.
SMILES,FBPA Giardia inh,RE007 growth inh,TbPYK inhibitor,AmpC detergent,AmpC inh no detg,LmPK inhibitor
COc1c(Cl)cc(C(=O)N(Cc2ccc(C)o2)C2CCS(=O)(=O)C2)cc1Cl (stereo not drawn),nt,nt,i,?,nt,nt
COc1ccc(Cn2c(C(=O)O)c(CNCCc3cccs3)c3ccc(C)cc32)cc1,nt,nt,i,i,nt,nt
CC(C)C[C@H](N)c1nnc(S(=O)(=O)Cc2cccc(F)c2)o1,i,i,i,3.5µM,4.5µM,i
Cc1cc(/C=C(\C#N)C(=O)NCCc2c[nH]c3ccccc23)c(C)n1C,i,i,i,i,25µM,i
CCc1cccc(NC(=O)Cn2c(=O)n3nc(-c4cccc(F)c4)nc3c3ccccc32)c1,nt,nt,i,i,nt,nt
Cc1ccc(C)n1-c1c(C(=O)NCCCN2CCN(c3ccc(F)cc3)CC2)sc2ncccc12,nt,nt,i,i,nt,nt
O=C(COC(=O)c1ccc(NS(=O)(=O)c2cccs2)cc1)Nc1nc2c(F)c(F)c(F)cc2s1,i,i,i,i,20µM,i
O=C(O)CSC1CC(=O)N(c2cccc(Cl)c2)C1=O (stereo not drawn),i,i,i,?,i,i
NC(=O)C1CCN(C2CC(=O)N(c3ccc(F)c(Cl)c3)C2=O)CC1 (stereo not drawn),i,10µM,i,?,i,i
CC(C(=O)O)c1ccc2c(c1)CC(=O)c1ccccc1S2 (stereo not drawn),nt,nt,i,nt,nt,nt
S=c1[nH]nc(-c2ccccc2)n1/N=C/c1cccs1,i,i,11µM,i,i,?
Cc1cc2c(C)ccc(C)c2nc1SCC(=O)c1cccs1,i,i[3.69 µM],nt,?,0.18µM,i
Cc1[nH]n(-c2ccccc2)c(=O)c1C(C[N+](=O)[O-])c1ccc(Br)cc1 (stereo not drawn),i,10µM,i,i,i,i
COc1ccc(NC(=O)C2CCCCN2S(=O)(=O)c2ccc(F)cc2)cc1 (stereo not drawn),i,i,i,i,3.2µM,i
COc1ccc(-c2nc(SCC(=O)NCCCc3ccccc3)n[nH]2)cc1,nt,nt,i,i,nt,nt
O=C(OCc1ccccc1)/C(=C/c1cccc2ccccc12)NC(=O)c1ccccc1,i,i,i,i,i,i
Cc1ccc(C)c(Cn2c(=O)n(-c3ccc(CC(=O)NCc4ccco4)cc3)c(=O)c3sccc32)c1,i,i,i,?,11µM,i
CC(C)(C)C(=O)Nc1sc2c(c1C#N)CCC2,i,i,i,i,i,i
Oc1ccc(/C=C/c2ccc3ccccc3n2)cc1,i,?,?,i,i,7.1µM
CCC(CC)c1nn2c(N)c(/C=C3\C(C)=Nc4ccccc43)c(=O)nc2s1,i,i,i,i,7.9µM,i
Cc1cc(C)n2nc(C(=O)Nc3ccc4c(c3)OCO4)nc2n1,i,i,i,i,i,i
CCN(C(=O)c1nn(C)c2c1CSc1ccccc1-2)c1cccc(C)c1,nt,nt,i,i,nt,nt
COc1cccc(-c2nc(-c3ccccn3)no2)c1,nt,?,?,i,i,13µM
Cc1ccnc(NC(=O)c2cc3ccccc3o2)c1,nt,i,i,i,i,nt
CN(C)c1cccc2c1c(NC(=O)c1ccc(Cl)cc1)nn2C,18µM,i,i,i,i,i
SMILES,FBPA Giardia inh,RE007 growth inh,TbPYK inhibitor,AmpC detergent,AmpC inh no detg,LmPK inhibitor
CS(=O)(=O)N(CC(=O)Nc1ccc2c(c1)OCO2)Cc1ccc(Cl)cc1,i,i,i,i,0.28µM,i
COc1ccccc1NC(=O)Cn1c(=O)oc2ccccc21,i,i,i,i,0.4µM,i
O=C(O/N=C1/CCCc2occc21)c1ccc(Cl)cc1Cl,i,i,i,i,i,i
Cc1ccc(CN2CCN(/N=C/c3ccccc3)CC2)cc1,i,i,i,i,i,i
CCCCCCC(=O)O[C@@H]1CC[C@H]2[C@@H]3CCc4cc(O)ccc4[C@H]3CC[C@]12C,nt,nt,i,nt,nt,nt
NC(N)=NCCCC(N)C(=O)O (stereo not drawn),nt,nt,i,nt,nt,nt
N#CC(C#N)=Cc1cc(O)c(O)c(O)c1,16µM,nt,i,nt,nt,nt
COc1ccc(C(=O)Oc2ccc(/C=N/NC(=O)c3ccccc3OC)cc2[N+](=O)[O-])cc1,i,i,i,i,i,i
CC(=O)Nc1ccc(NC(=O)CC(C)n2ccc(C)n2)cc1 (stereo not drawn),nt,nt,i,i,nt,nt
Cc1ccc(C)c(S(=O)(=O)Nc2ccccc2C(=O)Nc2ccc(S(=O)(=O)Nc3ncccn3)cc2)c1,i,i,i,i,16µM,i
Cc1ccc(/C=C2\SC(=S)N(C3CCS(=O)(=O)C3)C2=O)o1 (stereo not drawn),?,i,i,i,i,i
Cc1csc2ncc(C(=O)N3CCCc4ccccc43)c(=O)n12,i,i,i,?,3.5µM,i
COc1ccc(NC(=S)Nc2cccc3cnccc23)cc1,?,i,i,i,i,i
NC(=O)/C=C/C(=O)Nc1ccc(Cl)cc1,i,11µM,i,i,i,i
CCc1ccccc1N1CSC2=C(C#N)C(c3cc(OC)c(OC)cc3OC)CC(=O)N2C1 (stereo not drawn),4.5µM,i,10µM,i,i,i
COc1ccc(OC)c(S(=O)(=O)N2CCN(c3ccccc3)CC2)c1,i,i,i,?,i,i
Cc1nn(-c2ccccc2)c(N)c1-c1ccccc1,i,i,i,i,i,i
CN1c2ccccc2C(C)(C)C12C=Nc1c(ccc3ccccc13)O2 (stereo not drawn),11µM,?,i,?,25µM,i
CC(C)(C)OC(=O)N1CCC(c2c(C(=O)NCCCN3CCc4ccccc4C3)cnn2-c2ccccc2)CC1,nt,nt,i[15.4 µM],i,nt,nt
Clc1ccccc1/C=C/c1nc(-c2ccccn2)no1,i,?,i,i,i,4µM
O=C(O)CSc1nnc(COc2ccccc2)n1-c1ccccc1,i,i,i,i,i,i
COc1ccc(-n2nc3cc(C)c(N)c(Br)c3n2)cc1,7.1µM,i,?,i,i,?
COC(=O)CN1C(=O)C(C)(C)c2cc(S(=O)(=O)Nc3ccc(C(C)C)cc3)ccc21,nt,nt,i,i,nt,nt
COc1ccc(S(=O)(=O)Nc2cc(Sc3ncn[nH]3)c(O)c3ccccc23)cc1,0.561µM,31.6µM,nt,i,i,3.16µM
COc1ccc2nc(C)cc(Nc3ccc(Cl)c(Cl)c3)c2c1,nt,nt,i,i,nt,nt
C=CCn1c(-c2cccc(S(=O)(=O)N3CCOCC3)c2)n[nH]c1=S,nt,i,?,?,i,nt
COc1ccccc1N(C(=O)CCl)c1cn(C(C)=O)c2ccccc12,i,i,i,i,i,i
COc1ccc(OC)c(NC(=O)Nc2ccc3c(c2)CCC3)c1,i,i,i,i,8.9µM,i

# Screens from PubChem BioAssay.
